Assay results reported in the supplement of paper PMC8253809.

Tests used:
Assay in all cases: growth inhibition (% activity, log2 RLU normalised to DMSO / staurosporine); higher = more growth inhibition
Conditions in all cases: 33 µM
DIPGX29 = tested on: DIPGX29 (H3.3 K27M diffuse intrinsic pontine glioma line)
How it was run: (§1)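 The growth-inhibition value comes from CellTiter-Glo luminescence, log2-transformed, normalised per plate to % activity between solvent and positive control wells, and taken as the median over replicates. Treatment of pHGG cell lines and H9-derived neural stem cells with approved drugs was at a single final concentration of about 33 μM, in triplicate, for 7 days at 37 °C, 5% CO2.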

DIPGX37 = tested on: DIPGX37 (H3.3 K27M diffuse intrinsic pontine glioma line)
How it was run: as §1

DIPGX7 = tested on: DIPGX7 (H3.3 K27M diffuse intrinsic pontine glioma line)
How it was run: as §1

DIPGX9 = tested on: DIPGX9 (diffuse intrinsic pontine glioma line)
How it was run: as §1

HGGX39 = tested on: HGGX39 (paediatric high-grade glioma line)
How it was run: as §1

HGGX6 = tested on: HGGX6 (H3.3 G34R paediatric high-grade glioma line)
How it was run: as §1

HNSC = tested on: HNSC
How it was run: as §1

SUDIPGIV = tested on: SUDIPGIV (diffuse intrinsic pontine glioma line)
How it was run: as §1

SUDIPGVI = tested on: SUDIPGVI (diffuse intrinsic pontine glioma line)
How it was run: as §1

SUDIPGXIII = tested on: SUDIPGXIII (diffuse intrinsic pontine glioma line)
How it was run: as §1

Compound | growth inhibition (DIPGX29) | growth inhibition (DIPGX37) | growth inhibition (DIPGX7) | growth inhibition (DIPGX9) | growth inhibition (HGGX39) | growth inhibition (HGGX6) | growth inhibition (HNSC) | growth inhibition (SUDIPGIV) | growth inhibition (SUDIPGVI) | growth inhibition (SUDIPGXIII)
CN1CCN2c3ccccc3Cc3ccccc3C2C1 (stereo not given) | 1.33% | -0.487% | 0.702% | -0.0886% | 2.14% | -2.26% | 2.01% | -0.203% | -0.707% | -2.33%
NCCS(=O)(=O)O | 0.304% | 1.36% | 0.217% | 0.788% | 0.579% | 1.43% | -2.23% | -0.945% | 0.882% | -0.421%
CCC(=O)O[C@]1(C(=O)SCF)[C@H](C)C[C@H]2[C@@H]3C[C@H](F)C4=CC(=O)C=C[C@]4(C)[C@@]3(F)[C@@H](O)C[C@@]21C | 0.571% | 2.49% | -1.29% | 2.53% | 0.688% | -0.734% | 2.55% | -3.9% | -0.462% | 1.22%
COc1cc(/C=C/C(=O)N2CCN(CC(=O)N3CCCC3)CC2)cc(OC)c1OC | -0.327% | 0.826% | -0.108% | -0.784% | 0.66% | -2.67% | 17.5% | 0.556% | -3.03% | -1.16%
CC(C)OC(=O)OCOP(=O)(CO[C@H](C)Cn1cnc2c(N)ncnc21)OCOC(=O)OC(C)C | -0.149% | -0.362% | 0.933% | 1.84% | 4.93% | 2.27% | 0.819% | 0.684% | 0.813% | 1.94%
N=C(N)NS(=O)(=O)c1ccc(N)cc1 | 1.78% | 3.55% | 1.86% | 2.35% | 3.26% | 1.87% | 0.257% | 1.45% | 1.1% | -0.789%
CN(C)c1ccc(O)c2c1C[C@H]1C[C@H]3[C@H](N(C)C)C(=O)C(C(N)=O)=C(O)[C@@]3(O)C(=O)C1=C2O | -4.52% | -0.19% | 0.692% | -1.39% | 3.12% | -2.93% | 5.14% | 2.56% | -1.8% | 1.96%
CNCCC(Oc1ccc(C(F)(F)F)cc1)c1ccccc1 (stereo not given) | 8.11% | 2.62% | 1.4% | 0.851% | 2.21% | 0.48% | 1.75% | 1.62% | 0.57% | 2.42%
CC(C)[C@H](N)C(=O)OCC(CO)OCn1cnc2c(=O)[nH]c(N)nc21 (stereo not given in full) | -0.214% | 1.96% | -0.125% | 0.141% | 0.816% | -2.7% | 0.0503% | 0.2% | -2.51% | 1.45%
CCN(CC)CCCC(C)Nc1ccnc2cc(Cl)ccc12 (stereo not given) | 2.54% | 3.91% | 3.48% | 2.75% | 2.84% | 2.74% | 2.95% | 1.72% | 2.6% | 0.0881%
C[C@](N)(Cc1ccc(O)c(O)c1)C(=O)O | 0.0946% | 1.72% | -0.426% | -0.748% | -1.35% | -1.03% | 0.654% | -0.812% | 1.41% | -0.739%
CC[N+](CC)(CC)CCOc1cccc(OCC[N+](CC)(CC)CC)c1OCC[N+](CC)(CC)CC | 2.95% | 4.13% | 2.35% | 3.16% | 2.47% | 0.26% | 1.9% | -0.653% | 3.43% | -2.39%
COc1cc(Cc2cnc(N)nc2N)cc(OC)c1OC | 1.94% | 3.36% | 1.59% | 1.97% | 3.59% | 2.4% | 0.59% | 2.24% | 2.5% | -1.4%
Cc1cn([C@@H]2C[C@@H](O)[C@H](CO)O2)c(=O)[nH]c1=O | 0.778% | -0.0219% | 0.328% | -2.07% | -0.771% | -3.82% | 1.03% | -0.72% | -10.2% | -2.27%
CCCCOc1cc(C(=O)OCCN(CC)CC)ccc1N | 0.216% | -0.547% | 1.69% | 0.918% | 14.2% | 9.49% | -2.2% | 4.07% | -0.0266% | 2.42%
Nc1nc(NC2CC2)c2ncn([C@H]3C=C[C@@H](CO)C3)c2n1 | 1.7% | 3.27% | 1.17% | 1.56% | 3.46% | 3.46% | 0.755% | 2.42% | 3.29% | 0.173%
C1N2CN3CN1CN(C2)C3 | 1.11% | 3.51% | 1.18% | 2.53% | 3.89% | 2.47% | 0.987% | 1.56% | 1.89% | -0.234%
N#Cc1ccc(C(c2ccc(C#N)cc2)n2cncn2)cc1 | -0.88% | 0.114% | -0.157% | -0.262% | -0.621% | -0.866% | 0.581% | -0.66% | 1.28% | 1.04%
COC(=O)Nc1nc2cc(C(=O)c3ccc(F)cc3)ccc2[nH]1 | 5.17% | 7.48% | 3.54% | 6.48% | -0.271% | 3.94% | 63.6% | -1.42% | 0.822% | 5.19%
O.O.O.O.O=C([O-])CC(O)(CC(=O)[O-])C(=O)[O-].[Li+].[Li+].[Li+] | 1.75% | 1.97% | 1.43% | 0.467% | -0.0466% | -1.34% | 26.2% | 0.611% | 1.36% | -0.99%

Compound | growth inhibition (DIPGX29) | growth inhibition (DIPGX37) | growth inhibition (DIPGX7) | growth inhibition (DIPGX9) | growth inhibition (HGGX39) | growth inhibition (HGGX6) | growth inhibition (HNSC) | growth inhibition (SUDIPGIV) | growth inhibition (SUDIPGVI) | growth inhibition (SUDIPGXIII)
Cc1cn(C2C=CC(CO)O2)c(=O)[nH]c1=O (stereo not given) | 0.293% | -1.7% | -0.477% | 0.481% | -0.264% | -0.492% | 1.41% | -1.27% | 1% | 0.705%
Cc1cnc(NC(=O)C2=C(O)c3ccccc3S(=O)(=O)N2C)s1 | -1.57% | 2.24% | -0.44% | -0.195% | -0.277% | -2.36% | 0.475% | -3.44% | 1.38% | -0.269%
Clc1ccc(C(Cn2ccnc2)OCc2c(Cl)cccc2Cl)c(Cl)c1 (stereo not given) | 2.72% | 3.03% | 3.97% | 3.76% | 8.33% | 5.87% | 4.09% | 11.2% | 2.55% | 10.5%
CCC(=O)O[C@]1(C(=O)CCl)[C@@H](C)C[C@H]2[C@@H]3CCC4=CC(=O)C=C[C@]4(C)[C@@]3(F)[C@@H](O)C[C@@]21C | 2.76% | 3.09% | 1.96% | 5.92% | 8.62% | 1.59% | 10.2% | 6.72% | 2.14% | 2.24%
CCOc1nc2cccc(C(=O)O)c2n1Cc1ccc(-c2ccccc2-c2noc(=O)[nH]2)cc1 | -0.219% | 0.379% | 0.841% | 0.153% | 0.215% | -1.71% | 0.888% | -0.526% | 1.43% | -1.07%
NC(=O)N1c2ccccc2CC(=O)c2ccccc21 | -3.02% | -1.81% | -2.16% | -3.17% | -2.13% | -4.21% | -3.92% | -3.93% | -1.28% | -0.579%
O=C(O)CCCC[C@@H]1SC[C@@H]2NC(=O)N[C@@H]21 | 0.444% | 0.747% | 0.534% | 1.28% | 2.04% | 2.52% | -1.69% | 1.07% | 1.25% | 0.684%
CCCc1nc2c(C)cc(-c3nc4ccccc4n3C)cc2n1Cc1ccc(-c2ccccc2C(=O)O)cc1 | -1.54% | -0.467% | -0.895% | -0.132% | -1.04% | -1.06% | -0.614% | -2.37% | 0.572% | -1.14%
Cc1cccc(N(C)C(=S)Oc2ccc3ccccc3c2)c1 | -3.14% | -1.11% | -2.16% | -2.01% | -1.4% | -3.78% | -3.49% | -3.02% | -3.26% | 0.248%
CN1CCN(C2=Nc3cc(Cl)ccc3Nc3ccccc32)CC1 | 3.8% | 0.486% | 1.02% | -2.02% | 1.24% | 0.753% | -1.26% | -0.494% | -5.31% | -1.11%
O=C(O)CSCC(=O)NC1CCSC1=O (stereo not given) | 0.54% | -0.388% | -0.264% | -0.495% | 0.576% | -1.19% | -1.48% | 0.118% | 1.47% | -6.51%
CC[C@H]1OC(=O)C[C@@H](O)[C@H](C)[C@@H](O[C@@H]2O[C@H](C)[C@@H](O)[C@H](N(C)C)[C@H]2O)[C@@H](CCN2C[C@H](C)C[C@H](C)C2)C[C@@H](C)C(=O)/C=C/C(C)=C/[C@@H]1CO[C@@H]1O[C@H](C)[C@@H](O)[C@@H](OC)[C@H]1OC | -3.18% | -1.96% | -0.192% | -2.36% | -3.76% | -3.98% | 3.6% | -3.04% | -5.87% | 1.2%
O=c1ccn([C@@H]2O[C@H](CO)[C@@H](O)[C@H]2O)c(=O)[nH]1 | -0.716% | -1.37% | 1.57% | -0.704% | 0.73% | -4.51% | 17.6% | -1.57% | -0.357% | -2.42%
CNS(=O)(=O)CCc1ccc2[nH]cc(C3CCN(C)CC3)c2c1 | 0.0879% | 3.2% | 0.944% | 1.8% | 1.37% | -0.244% | 1.62% | 1.09% | 2.79% | -1.47%
CNCCc1ccccn1 | 0.924% | 1.45% | 1.21% | 1.11% | 2.84% | 1.49% | 1.31% | 1.96% | 4.33% | -0.14%
CN(C)CCC(c1ccccc1)c1ccccn1 (stereo not given) | 1.43% | 4.57% | 2.52% | 0.794% | 3.82% | 3.28% | 1.8% | 1.78% | 2.2% | 0.511%
CCOC(=O)OC(C)OC1=C(C(=O)Nc2ccccn2)N(C)S(=O)(=O)c2ccccc21 (stereo not given) | -0.868% | 0.235% | -2.67% | -1.56% | -0.486% | -1.42% | -2.72% | -2.47% | -3.26% | -1.05%
CCn1cc(C(=O)O)c(=O)c2cc(F)c(N3CCN(C)CC3)cc21 | 0.946% | 0.351% | 1.65% | 1.44% | 2.84% | 0.565% | 3.22% | 1.47% | 1.27% | 1.57%
CC(C)(S)[C@@H](N)C(=O)O | 0.657% | -0.325% | 5.5% | -0.781% | 0.519% | -2.1% | 45.1% | -0.3% | 0.273% | -1.43%
COC(=O)[C@@H]1CC2=CC(=O)CC[C@]2(C)[C@@]23O[C@@H]2C[C@@]2(C)[C@@H](CC[C@@]24CCC(=O)O4)[C@H]13 | 0.0665% | 2.47% | -0.276% | 0.756% | 1.45% | 1.56% | -0.69% | 0.898% | 1.05% | 0.0503%
